Screening data: PubChem BioAssay, several laboratories
PAX8 reporter – PAX8 transcriptional activity inhibition | AID 652154 | RMG-I TPO-luciferase reporter, SteadyGlo, 24 h | inhibition, % at 12.6 µM | 360,000 tested, 1.2% active;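 active = mean replicate inhibition at least 60% with every replicate also reaching 60%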;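 also: luciferase light reporting Pax8 driven TPO promoter activity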
Shn3 3UTR inh – Schnurri-3 reporter inhibition in Clone20 osteoblasts | inhibition, % at 12.5 µM | Clone20 osteoblast Shn3 3'UTR firefly luciferase, 24 h | 360,000 tested, 0.52% active;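 active = mean inhibition of at least 75% with every replicate also reaching 75%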
LMP1 NFkB inh – reduces LMP1-driven NF-kappaB luciferase signal; LMP1-induced NF-kappaB luciferase reporter cells, luminescence; inhibition, % at 12.5 µM; 350,000 tested, 0.69% active; in the data active = inhibition above about 41%
MITF TRPM1 inh – inhibitors of MITF-driven TRPM1 promoter in melanoma cells; SK-MEL-5 TRPM1 promoter luciferase, 24 h; inhibition, % at 12.5 µM; 330,000 tested, 0.83% active;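 active = mean inhibition across replicates of 60% or more, whatever share of single replicates reaches that level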
HIF-2a inh – HIF-2a inhibition; inhibition, % at 18.8 µM; AID 624352; 360,000 tested, 0.72% active; 786-0 RCC cells HIF-2a reporter, luciferase luminescence, overnight;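 active = inhibition of the luminescence signal of 40% or more relative to plate controls, in a single-dose primary screen at 18.75 µM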
Peg3 promoter – reduces Peg3 promoter-driven luciferase expression in HeLa; HeLa PEG-Prom luciferase reporter, luminescence, overnight; inhibition, % at 20 µM; 360,000 tested, 1.7% active;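 active = inhibition of at least 50% at 20 µM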
A number is an active result; 0 = inactive; ? = inconclusive; - = no result given. Shown are actives, neighbours in structure and some others; about 2.8% of the full set was active somewhere.

SMILES | PAX8 reporter | Shn3 3UTR inh | LMP1 NFkB inh | MITF TRPM1 inh | HIF-2a inh | Peg3 promoter
Cc1cc(C(=O)N/N=C/c2ccc([N+](=O)[O-])o2)c(C)o1 | 0 | 0 | 0 | 83 | 0 | 0
Cc1ccc(-n2cc(CNCCCn3cccn3)c(-c3cccc(C)c3)n2)cc1 | 0 | 0 | 0 | 78.9 | 0 | 85.0
COc1ccc(-c2cn(CC[C@H]3CC[C@H](NC(=O)NC(C)C)[C@@H](CO)O3)nn2)cc1 | 0 | - | - | - | - | -
c1ccc(-c2nnsc2-c2ncc[nH]2)cc1 | 0 | 0 | 0 | 0 | 0 | 0
O=C(Cn1c(COc2ccccc2)nc2ccccc21)Nc1cc(Cl)ccc1Cl | 0 | 0 | 0 | 0 | 0 | 54.1
O=C(Nc1ccc(F)cc1)N[C@H]1C=C[C@H](CC(=O)N2CCCCC2)O[C@@H]1CO | 0 | - | - | - | - | -
COc1ccc(S(=O)(=O)Nc2ccc3c(c2)C(=O)N([C@@H](C)CO)C[C@H](C)[C@H](CN(C)Cc2ccc(C(F)(F)F)cc2)OCCCC[C@H](C)O3)cc1 | 108 | - | - | - | - | -
COc1ccc(-c2ccc(C(C)=O)cc2)cc1[C@H]1[C@@H]2C=CCC[C@@]2(C)C(=O)N1Cc1ccccc1 | 62 | 0 | 0 | 0 | 0 | 0
O=S(=O)(NC[C@H]1[C@@H](c2ccccc2)[C@H](CO)N1CC1CC1)c1ccccc1 | 0 | - | - | - | - | -
CC(C)CC#Cc1ccc([C@H]2[C@H](CO)N3CCCCN(C(=O)NC4CCCC4)C[C@@H]23)cc1 | 0 | - | - | - | - | -
O=C(CSc1ccc(Cl)cc1)N/N=C/c1ccc([N+](=O)[O-])o1 | 0 | 0 | 0 | 62 | 0 | 0
COC(=O)c1ccc2c(=O)n(CCCCCC(=O)N3CCN(c4ccc(F)cc4)CC3)c(=O)[nH]c2c1 | 0 | 0 | 0 | 0 | 0 | 90
C[C@@H]1CCCCO[C@H](CN(C)C(=O)Nc2ccc3c(c2)OCO3)[C@H](C)CN([C@@H](C)CO)C(=O)c2cc(NC(=O)CCCN(C)C)ccc2O1 | 0 | - | - | - | - | -
CCCC(=O)N(Cc1cc(=O)[nH]c2ccccc12)c1ccc(OC)cc1 | 0 | 0 | 0 | 0 | 0 | 0
CN1c2ccc(-c3ccccc3)cc2[C@H]2[C@H](CCN2C(=O)Cc2cccnc2)[C@@H]1CO | 0 | - | - | - | - | -
Cc1ccc(S(=O)(=O)N(C)C[C@@H]2OCCCC[C@@H](C)Oc3ccc(NS(=O)(=O)c4cccs4)cc3C(=O)N([C@H](C)CO)C[C@@H]2C)cc1 | 0 | - | - | - | - | -
O=C(Nc1ccc(-c2nc3ccc(NC(=O)c4cccs4)cc3[nH]2)cc1)c1cccs1 | - | 0 | 0 | 79.1 | 0 | 65.6
CCCCC(=O)Nc1nc2c(OC)ccc(OC)c2s1 | 0 | 0 | 0 | - | 0 | 0
COc1ccc(OC)c(NC(=O)COC(=O)COc2ccc(Nc3ccccc3)cc2)c1 | 0 | 0 | 70 | 0 | 0 | 0
O=C(Nc1cccc(S(=O)(=O)NC2=NCCC2)c1)C1CC(=O)N(c2ccc3c(c2)OCCO3)C1 (centres undefined) | 0 | 87 | 0 | 0 | 0 | 0
C/C(=N\NC(=O)c1ccc(F)cc1)c1ccccn1 | 63 | 89 | 0 | 0 | 0 | 0
CC1=NOC(=O)/C1=C\c1ccc(-c2ccc(Br)cc2C(=O)O)o1 | 0 | 0 | 0 | 0 | 0 | 0
C=CCC[C@@H](Cc1ccc(F)cc1)C(=O)OC[C@@H](Cc1c[nH]c2ccccc12)NC(=O)[C@@H](CC=C)CC(=O)N(CCO)Cc1ccccc1 | 67 | 0 | 0 | 0 | 0 | 0
COc1ccc(O)c(/C=N/n2c(-c3ccco3)csc2=Nc2cccnc2)c1 | 0 | 0 | 0 | 0 | 0 | 0
Cc1ccc(S(=O)(=O)CC(=O)Nc2ccccn2)cc1 | 0 | 0 | 0 | 0 | 0 | 0
SMILES | PAX8 reporter | Shn3 3UTR inh | LMP1 NFkB inh | MITF TRPM1 inh | HIF-2a inh | Peg3 promoter
Cc1ccc(S(=O)(=O)N[C@H]2CC[C@H](CCn3cc(-c4cccnc4)nn3)O[C@H]2CO)cc1 | 0 | - | - | - | - | -
CC(=NNC(=S)N1CCCCC1)c1ccccn1 | 0 | ? | 57 | - | 0 | 0
COc1ccc(C=C2OC(=O)C(C(C)=O)=C2O)cc1 | 0 | 0 | 51 | - | 0 | 0
COc1ccc(-n2nc([N+](=O)[O-])c(=NCc3cccnc3)n2O)cc1 | 146 | 0 | 0 | 0 | 0 | 0
COc1ccc2c3c(n(C)c2c1)[C@H](CO)N(C(=O)C1CCOCC1)CC31CN(C(=O)C2CC2)C1 | 0 | - | - | - | - | -
CCOC(=O)c1oc2cccc(OCC(O)CNC(C)C)c2c1C (centres undefined) | - | 0 | 0 | 0 | 0 | 0
O=C(NCc1ccc2c(c1)OCO2)c1nc(S(=O)(=O)Cc2ccccc2)ncc1Cl | 0 | 94 | 0 | 0 | 0 | 106
C/C(=N\NC1=NCCN1)c1ccc(N)c([N+](=O)[O-])c1 | 0 | 0 | 0 | 0 | 0 | 0
O=C(C[C@H]1C[C@H]2c3cc(NC(=O)C4CCOCC4)ccc3O[C@H]2[C@@H](CO)O1)NC1CCCCC1 | 0 | - | - | - | - | -
O=C(Nc1ccc(C(F)(F)F)cc1)Nc1ccc2c(c1)[C@H]1C[C@H](CC(=O)N3CCc4ccccc4C3)O[C@@H](CO)[C@H]1O2 | 0 | - | - | - | - | -
Cc1noc(C)c1NC(=O)Nc1ccc2c(c1)C(=O)N([C@H](C)CO)C[C@@H](C)[C@H](CN(C)C(=O)Nc1ccc(C(F)(F)F)cc1)OCCCC[C@H](C)O2 | 0 | - | - | - | - | -
COCCOC(=O)c1c(C)oc2ccc(O)c(CN3CCC(C)CC3)c12 (tested in a mixture with another compound) | - | 93 | 0 | 0 | 0 | 0
O=C(C1CC1)N1CCCCN2[C@H](CO)[C@@H](c3ccc(C#CC4(O)CCCC4)cc3)[C@@H]2C1 | 0 | - | - | - | - | -
C[C@H](CO)N1C[C@H](C)[C@H](CN(C)C(=O)C2CCCCC2)Oc2ncc(-c3ccccc3F)cc2C1=O | 0 | - | - | - | - | -
Fc1cc(F)c(F)c(SCCc2ccncc2)c1F | - | 87 | 0 | 0 | 0 | 0
O=C(Cn1nnc(-c2ccccc2)n1)N/N=C/c1cc([N+](=O)[O-])c(Cl)cc1Cl | 0 | 0 | 0 | 0 | 0 | 50
CN(C)CCCN(C(=O)c1ccc(S(=O)(=O)N(C)C2CCCCC2)cc1)c1nc2ccc(F)cc2s1 | 0 | 0 | 0 | 0 | 0 | 0
Cc1ccc(Cl)cc1N1CCN(C(=O)c2noc(C)c2[N+](=O)[O-])CC1 | 105.3 | 0 | 0 | 0 | 0 | 0
C=C1CCC[C@]2(C)C[C@H]3OC(=O)C(CNC(C)CC)[C@H]3CC12 (some centres undefined) | 0 | 0 | 0 | 0 | 0 | 0
O=C(c1cccc(F)c1)N1CCCN(C(=O)c2cccc(F)c2)CC1 | 0 | 0 | 0 | 0 | 0 | 0
CCN(CC)C(=O)C1CCCN(c2ncnc3c2cnn3-c2ccc(Cl)cc2)C1 (centres undefined) | 0 | 0 | 0 | 0 | 50.1 | 55.6
Cc1ccc(C)c(-n2cc(CNCCCn3cccn3)c(-c3ccccc3)n2)c1 | 0 | 0 | 0 | 0 | 0 | 0
CCCCn1c(CCl)nc2cc(S(=O)(=O)N3CCOCC3)ccc21 | 0 | 0 | 0 | 0 | 0 | 58
NC(=S)NN=Cc1nccc2c(C(F)(F)F)cccc12 | 73 | 0 | 62 | - | 0 | 0
C[C@H]1CN([C@@H](C)CO)C(=O)Cc2cc(NC(=O)C3CCCCC3)ccc2O[C@@H]1CN(C)C | 0 | - | - | - | - | -
CCN1CCN(c2sc(S(C)(=O)=O)nc2S(=O)(=O)c2ccc(C)cc2)CC1 | 71.0 | 0 | 0 | 0 | 0 | 0
